Compounds without any hit were thinned out: in the full panel of roughly 83,000, 20% have a hit.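 Single-concentration screen, 48 h exposure, 96-well plates. Endpoint: percent growth. Below 10 = active.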 The source made the active and inactive calls.
System: CCRF-CEM leukemia
Experiment: NCI-60 one-dose screen, 48 h (100 = growth as untreated, 0 = no growth, -100 = all killed)
Settings: 10 µM unless noted

SMILES	growth
O=C(CSc1nc2ccccc2c(=O)n1-c1ccc(S(=O)(=O)Nc2ccc(Cl)nn2)cc1)Nc1ccc(S(=O)(=O)Nc2ccc(Cl)nn2)cc1	101% (inactive)
C=C(C)[C@@H]1CC[C@]2(COP(=O)(OCC)OCC)CC[C@]3(C)[C@H](CC[C@@H]4[C@@]5(C)CC[C@H](OP(=O)(OCC)OCC)C(C)(C)[C@@H]5CC[C@]43C)[C@@H]12	39.4% (inactive)
COC(=O)c1cccc(NC2=C(Cl)C(=O)C(C)=C(C)C2=O)c1	6.54% (active)
Cn1cc(-c2nc(N)nnc2-c2c[nH]c3ccc(Br)cc23)c2cc(F)ccc21	83.2% (inactive)
O=C(O)c1ccc(-n2c(=O)n(-c3cccc(C(F)(F)F)c3)c(=O)c3cc(-c4ccc(F)cc4F)ccc32)cc1	19.5% (inactive)
O=C1[C@H]2Cc3c([nH]c4ccccc34)[C@H](c3ccc(Br)cc3)N2C(=O)CN1C1CCN(CC2CCCCC2)CC1	49.1% (inactive)
C#Cc1nc(/C=C/CCCCCCC(=O)NO)cs1	-39.3% (active)
C#CCN(C)CCCOc1ccc(NC(=O)CCCCCCCCC(=O)NO)cc1Cl	30.5% (inactive)
NC(=O)c1ncn2c(=O)n(CCF)nnc12	28.5% (inactive)
Cc1csc(/N=C(N)/N=C(\N)c2cccc(C#N)c2)n1	82.7% (inactive)
C=C(C)[C@@H]1CC[C@]2(COCCCNCCCN)CC[C@]3(C)[C@H](CC[C@@H]4[C@@]5(C)CC[C@H](O)C(C)(C)[C@@H]5CC[C@]43C)[C@@H]12	-40.2% (active)
O=C(/C=C/c1cccc(F)c1)c1cccc(OCCCOc2cccc(C(=O)/C=C/c3cccc(F)c3)c2)c1	36.8% (inactive)
Cc1ccc(C(=O)CSc2nc3ccccc3c(=O)n2C)cc1	83.6% (inactive)
Cc1ccc2c(n1)C(=O)C(Cl)=C(Nc1ccc(C#N)cc1)C2=O	3.83% (active)
CC(C)(O)c1cncc(-c2ccc3ncc(C#N)c(N4CCc5cc(F)c(Cl)cc54)c3c2)c1	20.5% (inactive)

System: MOLT-4 leukemia
Experiment: as above
Settings: 10 µM unless noted

SMILES	growth
O=S(=O)(NCCCNc1nccc(-c2[nH]c(-c3ccccc3)nc2-c2ccc(F)c(O)c2)n1)c1cccc(F)c1	44.3% (inactive)
Cn1cc(-c2cc3ncnc(Nc4ccc(NC(=O)Nc5cc(C(C)(C)C)on5)cc4)c3s2)cn1	14.3% (inactive)
Cn1ncc2c(C(=O)c3ccc(F)cc3)nc(C(C)(C)C)nc21	92.6% (inactive)
N#Cc1c(-c2cccs2)cc(-c2cnccn2)nc1SCC(=O)N/N=C/c1ccc(Cl)cc1	102% (inactive)
O=C(/C=C/c1cc(Cl)ccc1Cl)Nc1ncc(Cc2ccc(Cl)cc2)s1	15.2% (inactive)
CNC(=O)c1cc(N2CCc3cc(NC(=O)Nc4ccc(N5CCN(C)CC5)c(C(F)(F)F)c4)ccc32)ccn1	17.3% (inactive)
CCc1cc(O)ccc1Nc1cc(-c2ccc(-n3cccn3)cc2)[nH]n1	43.6% (inactive)
COc1ccc2[nH]cc(-c3nc(N)nnc3-c3cn(C)c4ccc(Br)cc34)c2c1	10.7% (inactive)
CCCCCCCCCCCC(=O)NC(C)(C)C(=O)N1CCCC1C(=O)NC(C)(C)C(=O)NC(C)(C)C(=O)N1CCCC1C(=O)NC(C)(C)C(=O)NC(C)(C)C(=O)N1CCCC1C(=O)NC(C)C(=O)NCCC(=O)NC(C)C(=O)NC(C)(C)C(=O)NC(C)(C)C(=O)NC(C)(C)C(=O)NCCC(=O)NC(C)(C)C(=O)NC(C)(C)C(=O)NC(C)(C)C(=O)NC(C)C(=O)NCCC(=O)O (stereo not given)	-67.9% (active)
CCCc1[nH]c(-c2cc(N)ccc2Cl)c2c1C(=O)CCCC2	88.6% (inactive)
CC1=C(C)C(=O)C(Nc2ccc(C)cc2)=C(Br)C1=O	-30.6% (active)
O=S(=O)(Oc1ccc(-c2cn3ccsc3n2)cc1)c1cccc(C(F)(F)F)c1	97.6% (inactive)
C#CCOc1cccc(/C(N)=N/C(N)=N/c2nc3ccccc3s2)c1	71.8% (inactive)
CCOC(=O)c1c(NC(=O)c2ccc(C(F)(F)F)cc2)sc2c(CN3CCN(C)CC3)c(O)ccc12	-36.5% (active)
Cc1ccc(NC(=O)Nc2nc3ccc([N+](=O)[O-])cc3s2)cc1	17.2% (inactive)
CCOC(=O)c1c(NCC(=O)Nc2cccc([N+](=O)[O-])c2)sc(C(C)=O)c1C	3.1% (active)
O=C(CCCCCCNC(=O)C(O)(O)C(F)(F)F)Nc1ccc(Br)cc1	13.2% (inactive)
Cc1ccccc1N1CCN(C2=C(Cl)C(=O)c3ncccc3C2=O)CC1	10.4% (inactive)
O=C1[C@@H]2Cc3c([nH]c4ccccc34)[C@H](c3ccc(Br)cc3)N2C(=O)CN1C1CCN(Cc2c(Cl)cccc2Cl)CC1	65.9% (inactive)
Cc1ccc(CSC2=C(Cl)CN(c3ccc(Cl)cc3)C2=O)cc1	110% (inactive)

SMILES	growth
COC(=O)CCCNCCCn1ccc2cc(NCc3cccc(-c4ccccc4)c3C)ccc21	49.5% (inactive)
C#CCOc1ccccc1/C=N/Nc1nc(-c2ccc(Cl)cc2)cs1	90.8% (inactive)
CC(=O)c1c([Si](C)(C)C)c2cc(C#N)ccn2c1C(=O)c1ccc(Br)cc1	85.3% (inactive)
O=C(COc1ccc(/C=C2\C(=O)Nc3ccc(F)cc32)cc1)Nc1ccccc1	99.2% (inactive)
COc1ccc(CC(C)=C(c2ccc(OCCN3CCCC3)cc2)c2ccc(OCCN3CCCC3)cc2)cc1	-60.3% (active)
O=C(CSc1nc2ccccc2c(=O)n1-c1ccc(S(=O)(=O)Nc2ccc(Cl)nn2)cc1)Nc1ccc(S(=O)(=O)Nc2ccc(Cl)nn2)cc1	97.6% (inactive)
C=C(C)[C@@H]1CC[C@]2(COP(=O)(OCC)OCC)CC[C@]3(C)[C@H](CC[C@@H]4[C@@]5(C)CC[C@H](OP(=O)(OCC)OCC)C(C)(C)[C@@H]5CC[C@]43C)[C@@H]12	27.8% (inactive)
COC(=O)c1cccc(NC2=C(Cl)C(=O)C(C)=C(C)C2=O)c1	11.3% (inactive)
Cn1cc(-c2nc(N)nnc2-c2c[nH]c3ccc(Br)cc23)c2cc(F)ccc21	69.4% (inactive)
O=C(O)c1ccc(-n2c(=O)n(-c3cccc(C(F)(F)F)c3)c(=O)c3cc(-c4ccc(F)cc4F)ccc32)cc1	4.7% (active)
O=C1[C@H]2Cc3c([nH]c4ccccc34)[C@H](c3ccc(Br)cc3)N2C(=O)CN1C1CCN(CC2CCCCC2)CC1	38.5% (inactive)
C#Cc1nc(/C=C/CCCCCCC(=O)NO)cs1	-14% (active)
C#CCN(C)CCCOc1ccc(NC(=O)CCCCCCCCC(=O)NO)cc1Cl	43.2% (inactive)
NC(=O)c1ncn2c(=O)n(CCF)nnc12	29.9% (inactive)
Cc1csc(/N=C(N)/N=C(\N)c2cccc(C#N)c2)n1	85.6% (inactive)
C=C(C)[C@@H]1CC[C@]2(COCCCNCCCN)CC[C@]3(C)[C@H](CC[C@@H]4[C@@]5(C)CC[C@H](O)C(C)(C)[C@@H]5CC[C@]43C)[C@@H]12	-34.5% (active)
O=C(/C=C/c1cccc(F)c1)c1cccc(OCCCOc2cccc(C(=O)/C=C/c3cccc(F)c3)c2)c1	56.3% (inactive)
Cc1ccc(C(=O)CSc2nc3ccccc3c(=O)n2C)cc1	88% (inactive)
Cc1ccc2c(n1)C(=O)C(Cl)=C(Nc1ccc(C#N)cc1)C2=O	7.64% (active)
CC(C)(O)c1cncc(-c2ccc3ncc(C#N)c(N4CCc5cc(F)c(Cl)cc54)c3c2)c1	5.17% (active)

Reference: PubChem BioAssay (NCI)
